Measurements taken from PubChem BioAssay (NCATS).
Results filed as inconclusive are left out. Values without a mark were called inactive. Calls of active or inactive are those of the source. Calls follow the shape of the dose curve; as a rule, active = well fitted inhibition curve with a large enough effect; inconclusive = small, poorly fitted or top-dose-only effect; inactive = flat fitted curve, though single readings scatter.

Assays:
HEK293 = assay: Cytotoxic Profiling of Annotated Libraries Using Quantitative High-Throughput Screening (AID 1296008); conditions: Five cell lines viability, CellTiter-Glo ATP luminescence, 48-72 h; max response: active compounds read low; also: potency is read from the fitted curve at half-maximal effect; as to max response: % is scaled to controls: 0 for no effect and ±100 for the full control effect
Outline: (§1)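 Cytotoxicity was measured as CellTiter-Glo ATP luminescence, read after 10 min at room temperature. Compound treatment of the cells lasted 48 or 72 hr at 37 degrees Celsius in a qHTS format.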

KB-3-1 = assay: as above; conditions: Five cell lines viability, CellTiter-Glo ATP luminescence, 48-72 h; max response: active compounds read low
Outline: as §1

NIH3T3 = assay: as above; conditions: Five cell lines viability, CellTiter-Glo ATP luminescence, 48-72 h; max response: active compounds read low
Outline: as §1

HaCat [1] = assay: as above; conditions: Five cell lines viability, CellTiter-Glo ATP luminescence, 48-72 h; max response: active compounds read low
Outline: as §1

HACAT [2] = assay: qHTS assay to identify novel small-molecules to repurpose for Merkel cell carcinoma treatment (AID 1296009); conditions: MCC and control cell lines, CellTiter-Glo viability, 72 h; series mostly up to 44.8 µM
Outline: (§2)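 Cell viability, measured as CellTiter-Glo luminescence, was normalized between DMSO and no-cell wells. The cells had been exposed to 8- or 11-point compound dilutions for 72 hr at 37 degree celsius.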

HEK293T = assay: as above; conditions: MCC and control cell lines, CellTiter-Glo viability, 72 h; at 44.8 µM (top of the series) unless noted
Outline: as §2
Also: nearly all actives have a fitted effect of over 60% in size.

CN(C)c1nc(NC2CCC(NC(=O)c3ccc(F)c(F)c3)CC2)nc2ccccc12 (stereo unspecified)
Potency (HEK293): 16.4 µM (active)
Potency (KB-3-1): 23.1 µM (active)

Oc1ccc(CNc2ccccc2F)c2cccnc12
Potency (HEK293): 18.4 µM (active)
Potency (KB-3-1): 5.8 µM (active)

CC(C)(C#N)c1ccc(N2C(=O)OCc3cnc4ccc(-c5cnc6ccccc6c5)cc4c32)cc1
Potency (HEK293): 7.31 µM (active)
Potency (KB-3-1): 6.51 µM (active)

C[C@@H]1O[C@@H](O[C@H]2[C@H](O[C@H]3CC[C@@]4(C)C(CC[C@]5(C)C4C=C[C@]46OC[C@@]7(CCC(C)(C)C[C@H]74)[C@@H](O)C[C@]65C)[C@]3(C)CO)O[C@H](CO)[C@@H](O)[C@@H]2O[C@@H]2O[C@H](CO)[C@@H](O[C@@H]3O[C@@H](C)[C@H](O)[C@@H](O)[C@H]3O)[C@H](O)[C@H]2O)[C@H](O)[C@H](O)[C@H]1O (stereo partly specified)
Potency (HEK293): 3.9 µM (active)
max response (KB-3-1): -30.1%

Cc1cccc(C)c1OCc1cc(C(=O)N2CCC(c3ccncc3)CC2)no1
Potency (HEK293): 6.51 µM (active)
Potency (KB-3-1): 8.2 µM (active)
max response (NIH3T3): -17.2%

Cc1c[nH]c2nccc(Oc3c(F)cc(Nc4cc(Cl)nc(N)n4)cc3F)c12
Potency (HEK293): 5.8 µM (active)
Potency (KB-3-1): 1.46 µM (active)
Potency (NIH3T3): 10.3 µM (active)

COC(=O)N[C@@H](C)CNc1nccc(-c2cn(C(C)C)nc2-c2cc(Cl)cc(NS(C)(=O)=O)c2F)n1
Potency (HEK293): 11.6 µM (active)
max response (KB-3-1): -3.34%

CC(C)[C@@](C)(O)[C@@H]1CN(c2nc(-c3[nH]nc4ncccc34)c(F)cc2Cl)CCN1
Potency (HEK293): 13 µM (active)
Potency (KB-3-1): 20.6 µM (active)

Cc1c(C(=O)Nc2ccc(N3CC(C)OC(C)C3)nc2)cccc1-c1ccc(OC(F)(F)F)cc1 (stereo unspecified)
Potency (HEK293): 9.2 µM (active)
max response (KB-3-1): -28.5%

CC(O)c1cc(C(=O)N[C@@H](C)Cn2ccc(-c3ccc(C#N)c(Cl)c3)n2)n[nH]1 (stereo partly specified)
Potency (HEK293): 18.4 µM (active)
max response (KB-3-1): -27.8%

O=C(Nc1ccc(Cl)cc1F)c1ccccc1O
Potency (HEK293): 16.4 µM (active)
Potency (KB-3-1): 13 µM (active)

CNC(=O)c1ccccc1Nc1nc(Nc2ccc3c(c2OC)CCC[C@@H](N2CCN(CCO)CC2)C3)ncc1Cl
Potency (HEK293): 5.8 µM (active)
Potency (KB-3-1): 13 µM (active)

Cc1cccc(/C=N/Nc2cc(N3CCOCC3)n3nc(-c4ccncc4)cc3n2)c1
Potency (HEK293): 5.8 µM (active)
max response (KB-3-1): -17.8%
Potency (NIH3T3): 0.651 µM (active)

CCN(CC)c1ccc2c(O)c(C=Nc3ccc(CC(=O)O)c(-c4c5c(nc6ccccc46)CCC(C(=O)NN)C5)c3)c(=O)oc2c1 (stereo unspecified)
Potency (HEK293): 11.6 µM (active)
Potency (KB-3-1): 5.8 µM (active)

C[C@H]1C(=O)N2c3ccccc3[C@@]3(O)C[C@@H]4C(=O)N[C@](C)(c5nc6ccccc6c(=O)n54)N1[C@@H]23
max response (HEK293): -0.775%
outcome (KB-3-1): inactive
max response (NIH3T3): -0.721%

CC(C)C(CO)Nc1nc(Nc2cc(N)cc(Cl)c2)c2ncn(C(C)C)c2n1 (stereo unspecified)
Potency (HEK293): 16.4 µM (active)
Potency (KB-3-1): 10.3 µM (active)
Potency (NIH3T3): 3.66 µM (active)

Cc1cc(-c2cc(O)ccc2Cl)cc2nnc(Nc3ccc(OCCN4CCCC4)cc3)nc12
Potency (HEK293): 3.26 µM (active)
Potency (KB-3-1): 4.61 µM (active)
Potency (NIH3T3): 11.6 µM (active)

C[C@@H](Oc1cc(-n2cnc3ccc(OC4CCN(C)CC4)cc32)sc1C(N)=O)c1ccccc1C(F)(F)F
Potency (HEK293): 0.0411 µM (active)
Potency (KB-3-1): 0.0092 µM (active)
Potency (NIH3T3): 5.8 µM (active)

Cn1cc(S(=O)(=O)c2ccc(Cl)cc2)c2cccc(N3CCNCC3)c21
Potency (HEK293): 6.51 µM (active)
Potency (KB-3-1): 20.6 µM (active)
Potency (NIH3T3): 18.4 µM (active)

CC1(C)CC(=O)C2=C(C1)NC(=S)NC2c1cccc(O)c1 (stereo unspecified)
Potency (HEK293): 1.16 µM (active)
Potency (KB-3-1): 0.82 µM (active)

Cc1cc(Nc2ccc(NC(=O)c3ccc(Nc4ccnc5ccccc45)cc3)cc2)nc(N)n1
Potency (HEK293): 3.26 µM (active)
Potency (KB-3-1): 4.61 µM (active)
Potency (NIH3T3): 18.4 µM (active)

O=C(c1ccccc1)c1ccc2nc(NC(=O)c3csc(C4CCN(c5ncnc6ccsc56)CC4)n3)[nH]c2c1
Potency (HEK293): 5.17 µM (active)
Potency (KB-3-1): 8.2 µM (active)

CNC12CC3C[C@@](C)(C1)C[C@](C)(C3)C2
max response (HEK293): -16.8%
outcome (KB-3-1): inactive

O=c1[nH]ccc2cc(OC3CCNCC3)ccc12
max response (HEK293): -16.8%
outcome (KB-3-1): inactive

Cc1ccc(C(=O)N(CCCN)C(c2nc3cc(Cl)ccc3c(=O)n2Cc2ccccc2)C(C)C)cc1 (stereo unspecified)
Potency (HEK293): 0.0092 µM (active)
Potency (KB-3-1): 0.0082 µM (active)

CC1(C)CC(NC(=O)C(=O)Nc2ccc(Br)cc2)CC(C)(C)N1
Potency (HEK293): 4.11 µM (active)
Potency (KB-3-1): 4.61 µM (active)

O=C(NCc1cccc(O)c1)Nc1nc(-c2ccncc2)cs1
max response (HEK293): -21.2%
max response (KB-3-1): -3.25%

COC(=O)C1(C)c2[nH]c3ccccc3c2CCN1C(=O)CCl (stereo unspecified)
Potency (HEK293): 7.31 µM (active)
Potency (KB-3-1): 20.6 µM (active)

CNC(=O)c1ccccc1Nc1cc(Nc2ccc(N3CCOCC3)cc2OC)ncc1C(F)(F)F
Potency (HEK293): 6.51 µM (active)
max response (KB-3-1): -12.1%

C=CC(C)(C)c1[nH]c2cc3c(cc2c1CC1NC(=O)C2CCCN2C1=O)C=CC(C)(C)O3 (stereo unspecified)
outcome (HaCat [1]): inactive
max response (KB-3-1): 8.42%
outcome (NIH3T3): inactive
Potency (HACAT [2]): inactive
outcome (HEK293T): inactive [at 17.4 µM]

c1cn2cc(-c3ccc4cn[nH]c4c3)nc(Nc3ccc(N4CCOCC4)cc3)c2n1
Potency (HEK293): 18.4 µM (active)
max response (KB-3-1): 3.1%
max response (NIH3T3): -11.5%

O=C(c1cc2c(cc1F)OC(c1ccc(F)cc1)(c1ccc(Cl)cc1Cl)O2)N1CCOCC1 (stereo unspecified)
Potency (HEK293): 11.6 µM (active)
Potency (KB-3-1): 13 µM (active)
max response (NIH3T3): -3.07%

C[C@@H]1O[C@@H](O[C@H]2[C@H](OC(=O)[C@]34CCC(C)(C)C[C@H]3C3=CCC5[C@@]6(C)C[C@H](O)[C@H](O[C@@H]7O[C@H](CO)[C@@H](O)[C@H](O)[C@H]7O)[C@@](C)(CO)C6[C@H](O)C[C@@]5(C)[C@]3(C)CC4)OC[C@H](O)[C@@H]2O)[C@H](O)[C@H](O)[C@H]1O[C@@H]1OC[C@@H](O)[C@H](O[C@@H]2OC[C@](O)(CO)[C@H]2O)[C@H]1O (stereo partly specified)
max response (HaCat [1]): -1.17%
max response (KB-3-1): 3.08%
outcome (NIH3T3): inactive
